Screening results from PubChem BioAssay.
Only some compounds are listed: those with a hit (about 2.4% of all), similar ones and a draw of the others.
D2 PAM-1 = human D2 receptor positive allosteric modulation; P14416; actives 0.23% (n = 360,000); DiscoveRx D2 beta-arrestin cells, luminescence, 90 min; 100% = 57 uM dopamine signal; potentiation, % (test concentration not listed); in the data active means potentiation above about 50%
Target sequence (P14416 whole entry, looked up): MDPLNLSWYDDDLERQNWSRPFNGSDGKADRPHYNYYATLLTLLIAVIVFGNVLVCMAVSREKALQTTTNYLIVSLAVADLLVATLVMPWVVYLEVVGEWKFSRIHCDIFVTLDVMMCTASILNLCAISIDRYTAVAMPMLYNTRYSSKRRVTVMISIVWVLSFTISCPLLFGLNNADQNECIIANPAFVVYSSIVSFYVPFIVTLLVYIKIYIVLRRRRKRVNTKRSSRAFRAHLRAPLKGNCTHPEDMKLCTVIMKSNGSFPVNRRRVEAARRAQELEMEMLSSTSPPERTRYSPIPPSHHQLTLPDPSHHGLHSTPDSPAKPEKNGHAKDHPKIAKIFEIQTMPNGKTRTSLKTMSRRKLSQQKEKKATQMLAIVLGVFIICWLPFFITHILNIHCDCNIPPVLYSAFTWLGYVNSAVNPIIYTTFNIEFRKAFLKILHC
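PathHunter D2 cells, attached overnight at 37 deg C, received compound in DMSO plus dopamine at EC20 (50 nM final) for 90 min at 37 deg C. Beta-arrestin recruitment was read as luminescence after 1 h with detection reagent at ambient temperature.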
D2 PAM-2 = positive allosteric modulators of human D2 dopamine receptor. P14416. actives 0.34% (n = 340,000). HEK293 T-REx D2, calcium flux, EC20 dopamine potentiation. potentiation, % at 10 µM. AID 485347;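 active means potentiation over 3 SD above the plate norm, cut at about 30% in these data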; further: 0% is about no effect
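Primary screen. Calcium kinetics in induced HEK293 T-REx D2 cells: compound pre-addition 180 s, EC20 dopamine, 180 s more.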
D2 antagonist = antagonists of human D2 dopamine receptor. HEK293 TREx D2 cells, calcium flux, dopamine EC80. inhibition, % at 10 µM. P14416. actives 2% (n = 340,000); in the data active means inhibition above about 30%; inactive means below that, where a call was filed; further: 0% is about no effect
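Measurement of antagonist activity uses fluorescent calcium dye in inducible HEK293 T-REx D2 cells: 10 s baseline, compound addition with 180 s read, EC80 dopamine addition with a further 180 s read.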
D2 ag-1 = human D2 receptor agonism in beta-arrestin assay. DiscoveRx PathHunter D2 beta-arrestin, luminescence, 90 min; 100% = 57 uM dopamine signal. P14416. activation, % (no concentration beside the values). actives 0.084% (n = 360,000). AID 624465; in the data active means activation above about 40%
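Agonist mode: compounds alone added to overnight-plated D2 PathHunter cells for 90 min at 37 C, with 57 uM final dopamine (EC100) defining full response. Beta-arrestin recruitment detected by chemiluminescent reagent, read after 1 h at ambient temperature.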
D2 ag-2 = agonists of human D2 dopamine receptor | P14416 | HEK293 T-REx D2 cells, calcium flux agonist mode | activation, % at 2 µM | actives 0.53% (n = 340,000) | AID 485358;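 active means activation over 3 SD above normal in the single-dose calcium agonist read, cut at about 30% in these data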; further: 0% is about no effect
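Tetracycline-induced HEK293 T-REx cells with force-coupled D2 receptor, plated overnight at 30 C, loaded with no-wash calcium dye. After a 10 s baseline, compound was pin-added and calcium flux read kinetically for 180 s; calcium rises flagged agonists.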
* = called active by the depositor; ? = inconclusive; / = not tested or not shown.

SMILES	D2 PAM-1	D2 PAM-2	D2 antagonist	D2 ag-1	D2 ag-2
C[C@H]1CCC[C@]2(O[C@@H](CCO)C[C@H](O)[C@H]2O)O1	-2	-4	31*	-4	0
Cc1ccccc1C(=O)Nc1ccnn1C1CCN(CCCc2ccccc2)CC1	-7	17	-13	?	2
CC(C)OC(=O)c1ccc(NC(=O)c2cncc(Br)c2)cc1	4	4	45*	1	1
CC(C)CN1CCN(Cc2c[nH]c3ccccc23)CC1CCO (stereo not given)	-4	5	-15	-1	0
Cc1noc(C)c1S(=O)(=O)N1CCC(C(=O)NCCC2=CCCCC2)CC1	-12	-1	-24	-3	0
COc1ccccc1CCNS(=O)(=O)c1cn(C)c(=O)n(C)c1=O	-8	-5	-13	-7	0
Oc1cccc(Nc2ncnc3ccccc23)c1	-10	3	51*	-2	0
Cc1cc(C)nc(SCc2ccc(C(=O)N/N=C/c3cccc(O)c3O)cc2)n1	59*	22	-45	11	2
CC1CC1c1ccc(/C=C(\C#N)C(=O)Nc2ccccc2Cl)o1 (stereo not given)	-8	/	/	2	/
O=c1c2ccccc2nc(-c2ccco2)n1Cc1ccccc1	-9	22	24	-3	-1
CC1=C(C(N)=O)C(c2cccc(Br)c2)n2nc(SCc3ccccc3Cl)nc2N1 (stereo not given)	/	5	/	/	1
Cc1cccc(N2CCN(C(=O)c3cn(CC(C)C)c(=O)c4c3c3ccccc3n4C)CC2)c1C	/	-2	/	/	1
N#C/C(=C/c1ccc(-c2ccccc2)o1)c1nc(-c2cccs2)cs1	3	10	-16	2	87*
O=C(O)CCCC(=O)Nc1nc(-c2ccccc2)cs1	-2	-9	-4	-3	-1
CCC(C)[C@H](NC(=O)N1CCn2c1nc1ccccc12)C(=O)NCc1ccccc1 (stereo not given in full)	-5	32*	-1	-4	0
Nc1cc(-c2ccccc2)ccc1O	98*	3	8	?	0
COc1ccccc1-c1cc2nc(-c3ccccc3)cc(N3CCN(C(=O)c4ccoc4)CC3)n2n1	/	/	/	2	/
COc1ccc(C(=O)O/N=C(\N)Cc2ccc(Cl)c(Cl)c2)cc1OC	118*	-5	-13	?	0
O=Cc1c(N2CCCCC2)nc2ccccn2c1=O	7	7	-12	3	0
COc1ccc2c(Sc3ccc(Cl)cc3)c(C(=O)N3CCCCC3)[nH]c2c1	/	-10	/	/	-1
Cc1ccc(NC(=O)c2nc[nH]c2C(=O)N2CCc3ccccc3C2)cc1	-21	-25	63*	-3	0
O=[N+]([O-])c1nn(-c2ccc3c(c2)OCCO3)n(O)c1=NC1CCCCC1	118*	-3	7	?	1
CCN(CC)S(=O)(=O)c1ccc(C(=O)OCn2c(SC)nnc(C)c2=O)cc1	7	-5	35*	7	0
Cc1csc(=O)n1CCC(=O)OCC(=O)Nc1ccc(C(N)=O)cc1	-1	-4	-3	-5	0
Oc1ccc(NCc2ccccc2OCc2ccccc2F)cc1	115*	5	17	14	0
SMILES	D2 PAM-1	D2 PAM-2	D2 antagonist	D2 ag-1	D2 ag-2
CN(C1=NC(=O)C(CC(=O)Nc2ccc(Br)cc2)S1)c1ccc(O)cc1 (stereo not given)	-24	-24	40*	0	0
COc1ccccc1NC(=O)N1CCCC1C(=O)NCc1ccc2c(c1)OCO2 (stereo not given)	-8	-8	0	-4	-1
CCn1c(SC(C)C(=O)NCC2CCCO2)nc2ccccc21 (stereo not given)	-16	-5	31*	-1	-2
Cc1ccc(NC(=O)Cn2c(=O)n(CC(=O)NCCc3ccccc3)c(=O)c3ccccc32)cc1C	/	-2	/	/	/
COc1ccc(CNC(=O)c2sc3nc[nH]c(=O)c3c2C)cc1	/	-6	/	/	0
CCCCCC(=O)N1C[C@H](n2cc(C3CC3)nn2)[C@@H](O)C[C@@H]1c1ccccc1	1	/	/	-5	/
CCOC(=O)c1cc2occc2n1Cc1c(F)cccc1Cl	-10	-3	31*	-4	0
